In ChEMBL document CHEMBL4513216, “Probing the Open Global Health Chemical Diversity Library for Multistage-Active Starting Points for Next-Generation Antimalarials” (ACS Infect Dis, 2020):
The whole screen tested about 68,000 compounds, of which about 2,700 (4%) showed an effect of 50% or more. What follows is part of a selection rich in strong results, with near analogues and random picks from the rest.

Each compound was assayed on Plasmodium berghei (assay: Screen against P. berghei liver stage (PbLuc), transformed with Luciferase, at 2uM). Conditions: tested at 2 uM.
Format: functional, HepG2
For `CCc1nc(C)ncc1C(=O)N1CCCC(n2nc(C)nc2C)C1` (stereo not given), the INHIBITION was 36.92%. In the case of `COc1ccc(C(C)NCCc2ccc(NC(C)=O)cc2)c(OC)c1` (stereo not given), the INHIBITION is reported as 26.99%. In the case of `CCc1c(C(=O)N2CCN(C)[C@@H]3CS(=O)(=O)C[C@@H]32)[nH]c2ccccc12`, the INHIBITION is reported as 65.3%. `O=C(NCC(F)(F)F)C1CCCN(Cc2ccno2)C1` (stereo not given) gave an INHIBITION of 20.32%. With `COc1ccc(C[C@H]2CN(Cc3ccoc3)CC[C@@H]2OC)cc1` the INHIBITION was 17.47%. For `N#Cc1cccc(CN2CCC3(CC(C(=O)NCC4CC4)=NO3)C2)c1` (stereo not given), the INHIBITION was 7.35%. `Cc1cc(C)nc(NCCCC(=O)NCCn2ccc3ccccc32)n1` gave an INHIBITION of -12.76%. With `CC(=O)N[C@@H]1CN(C(=O)CC2CCOCC2)C[C@H]1O` the INHIBITION was -4.48%. Compound `CS(=O)(=O)NC[C@]12COC[C@H]1CN(Cc1ccc3c(c1)OCO3)C2` has an INHIBITION of -6.8%. Work on `Cc1nc(C(=O)N2CCOC(Cc3ccc(F)cc3)C2)co1` (stereo not given) yielded an INHIBITION of 51.45%. With `CCc1ccc(CC)c(NCc2cnc(N3CCOCC3)nc2)c1` the INHIBITION was -64.63%. Compound `O=C(CN1C=Nc2ccccc2S1(=O)=O)NCC1CC1` has an INHIBITION of 66.2%. `CC(=O)N1CCc2nc(N3CCCC3)nc(C)c2C1` was tested, and the INHIBITION was 15.57%. Compound `CN(C)c1ccc(CN2C[C@@H]3CC[C@H]2CN(C2CCOCC2)C3)cn1` has an INHIBITION of 25.52%. `O=C(Nc1c(N2CCCC2)cccc1N1CCCC1)c1cnsn1` gave an INHIBITION of 52.38%. In the case of `NCC(c1ccc(Cl)cc1)N1CCc2sccc2C1` (stereo not given), the INHIBITION is reported as -5.59%. `CCOc1ncccc1C(=O)N1CCCC(c2nccn2CCOC)C1` (stereo not given) was tested, and the INHIBITION was -32.59%. `CC(C)C(=O)N1CCCC(Cc2ncccn2)C1` (stereo not given) was tested, and the INHIBITION was -24.73%. In the case of `COCCN1CCC(C(=O)c2cc(F)ccc2F)CC1`, the INHIBITION is reported as -11.34%. `Cc1nnc(SCC(=O)NCc2ccc3c(c2)CCC(=O)N3)n1C` gave an INHIBITION of 26.03%. `COCCN1CCN(CCCS(=O)(=O)N(C)C)CC1C` (stereo not given) was tested, and the INHIBITION was 25.35%. `Nc1nc2nc(C3CCCN(C(=O)c4cnccn4)C3)ccc2s1` (stereo not given) gave an INHIBITION of 46.98%. `O=C(NC1CC1)[C@H]1CN(Cc2ccc3c(c2)OCO3)C[C@H]2OCC[C@@H]12` was tested, and the INHIBITION was -0.18%. In the case of `COCCn1ccc(=O)c(OCC(=O)Nc2ccc(OC)c(Cl)c2)c1C`, the INHIBITION is reported as 30.58%. Work on `COC(=O)c1ccc(N(C)C2CCC2)nn1` yielded an INHIBITION of 24.36%. Compound `COc1cccc(CC(=O)N2CCCC2c2nc(C)c(F)c(O)n2)c1` (stereo not given) has an INHIBITION of 52.82%. `Cc1cc(C)n(C2CCCN(C(=O)CCNc3ncccn3)C2)n1` (stereo not given) gave an INHIBITION of 70.27%. `CN1CCN(C(=O)C[C@@H]2COC[C@H]3CN(c4ccncn4)C[C@@H]23)CC1` was tested, and the INHIBITION was -69.07%. For `CN(Cc1ccsc1)C(=O)c1cccc(F)c1`, the INHIBITION was 14.82%. `CCOC(=O)Cn1c(=O)nc(N)c2c(-c3ccc(OC)cc3)csc21` gave an INHIBITION of 69.62%.
